This is a sample that favours compounds with a hit; in the whole collection about 2.5% have one here.
Pol kappa inh = DNA polymerase kappa (human) inhibition; Q9UBT6; purified Pol kappa, fluorescent DNA synthesis assay, 10 min; Potency, µM (top dose mostly 107 µM), without a hit: top-dose activity, negative = inhibition, most hits filed as inhibitors; actives 0.53% (n = 400,000); AID 588579; note: % is set by controls: 0 for no effect and ±100 for the full control effect
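Inhibition of 10 nM Pol kappa is measured by a fluorescent read-out at 0 and 10 min following addition of 50 nM substrate (final), with a 15-min room-temperature compound preincubation.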
L3MBTL1 inh = L3MBTL1 (human) inhibition | AlphaScreen L3MBTL1–H3K9me1 peptide binding | AID 485360 | actives 0.66% (n = 230,000) | Potency, µM (titrated, usually from 57.1 µM), for inactives: top-dose activity, negative = inhibition, actives largely listed as inhibitors; note: % is set by controls: 0 for no effect and ±100 for the full control effect; nearly all actives have a fitted effect of over 60% in size
Target sequence (Q9Y468 whole entry, looked up): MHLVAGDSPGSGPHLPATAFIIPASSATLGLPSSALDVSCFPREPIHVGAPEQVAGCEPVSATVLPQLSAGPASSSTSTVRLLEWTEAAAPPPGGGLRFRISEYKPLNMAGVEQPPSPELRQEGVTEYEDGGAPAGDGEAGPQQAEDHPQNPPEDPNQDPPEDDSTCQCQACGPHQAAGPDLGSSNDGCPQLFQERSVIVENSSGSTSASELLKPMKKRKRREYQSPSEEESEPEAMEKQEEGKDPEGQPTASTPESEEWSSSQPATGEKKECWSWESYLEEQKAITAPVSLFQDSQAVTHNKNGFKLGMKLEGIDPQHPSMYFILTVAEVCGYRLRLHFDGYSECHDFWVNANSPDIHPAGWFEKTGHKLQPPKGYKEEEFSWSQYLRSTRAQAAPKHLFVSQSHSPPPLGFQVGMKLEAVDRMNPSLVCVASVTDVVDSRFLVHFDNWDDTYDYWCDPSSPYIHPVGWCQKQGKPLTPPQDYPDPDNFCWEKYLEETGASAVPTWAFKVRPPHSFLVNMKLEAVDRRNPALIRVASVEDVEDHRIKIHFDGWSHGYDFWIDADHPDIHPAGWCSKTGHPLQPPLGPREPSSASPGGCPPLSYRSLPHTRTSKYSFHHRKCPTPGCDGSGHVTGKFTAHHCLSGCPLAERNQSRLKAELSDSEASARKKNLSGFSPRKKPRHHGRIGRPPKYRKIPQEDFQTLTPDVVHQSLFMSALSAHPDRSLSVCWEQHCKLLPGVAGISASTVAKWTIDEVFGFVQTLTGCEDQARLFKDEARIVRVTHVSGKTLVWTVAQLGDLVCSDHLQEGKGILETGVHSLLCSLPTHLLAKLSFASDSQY
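AlphaScreen assay: L3MBTL1 (50 nM final) was preincubated 30 min at room temperature with biotinylated H3(1-15)K9me1 peptide (75 nM final), then 30 min with library compounds; streptavidin donor and nickel chelate acceptor beads (10 ug/mL final) added, 30 min dark.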
Pol eta inh = blocks human DNA polymerase eta activity; actives 1.2% (n = 390,000); Q9Y253; Potency, µM (titrated, usually from 114 µM), without a hit: at the highest dose activity change, negative = inhibition, most hits filed as inhibitors; recombinant Pol eta, fluorescent DNA replication assay; note: % is set by controls: 0 for no effect and ±100 for the full control effect
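Pol eta (10 nM) was preincubated with compounds for 15 min at room temperature, after which fluorescent replication substrate (50 nM final) was added to start the reaction. Fluorescence was read kinetically at 0 and 10 min.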
APE1 inh = blocks human APE1 abasic DNA cleavage; P27695; recombinant APE1, TAMRA/BHQ-2 abasic DNA cleavage fluorescence; Potency, µM (top dose mostly 65.8 µM), for the others: at the highest dose activity change, negative = inhibition, actives largely listed as inhibitors; actives 0.35% (n = 350,000);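 note: plate controls were vehicle for no effect and reference inhibitor for full effect; nearly all actives have a fitted effect of over 55% in size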
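Quantitative HTS: incision of a TAMRA/BHQ-2 double-stranded substrate bearing a tetrahydrofuran abasic site by 0.75 nM APE1 raises fluorescence. Substrate 50 nM final, added after 15 min compound preincubation at room temperature; progress as third-minus-first kinetic read difference.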
POLB inh = inhibitors of human DNA polymerase beta; Potency, µM (doses to about 114 µM), for inactives: at the top dose activity change, negative = inhibition, most hits filed as inhibitors; P06746; Pol beta primer extension/strand displacement, fluorescence kinetic; AID 485314; actives 1.3% (n = 340,000); note: % is set by controls: 0 for no effect and ±100 for the full control effect
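Values derive from four-parameter Hill fits of normalized kinetic data: reads at 0 and 10 min following addition of 50 nM substrate to 10 nM Pol beta preincubated 15 min with compound.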
Pol iota inh = inhibitors of human DNA polymerase iota | Q9UNA4 | Pol iota fluorescent replication assay, 10 min | Potency, µM (series often up to 115 µM), for inactives: at the top dose activity, negative = inhibition, most hits filed as inhibitors | actives 1% (n = 390,000) | AID 588590
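Pol iota at 10 nM preincubated 15 min with compounds at room temperature; reaction started with fluorescent substrate, 50 nM final. Fluorescence read kinetically at 0 and 10 min; buffer-only wells as negative control.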
Active calls of the source: *; u = inconclusive; x = no result given; ! = repeats disagree; [ ] = another dose, or the depositor's remark. Calls come from the whole dose curve; as a rule, active = well fitted curve in the direction sought with a large enough effect; inconclusive = small, poorly fitted or top-dose-only effect, or another doubt; inactive = no such curve, though single readings can be large; an effect the other way counts as inactive or inconclusive. Potency is the fitted concentration of half-maximal effect.

SMILES | Pol kappa inh | L3MBTL1 inh | Pol eta inh | APE1 inh | POLB inh | Pol iota inh
CN1CCC(N2CCN(c3cccc(C(F)(F)F)c3)CC2)CC1 | 1% | x | -8% | 2% | 2% | 35µM*
O=C(/C=C/Nc1ccccc1C(=O)O)c1cccs1 | 1% | 3% | -7% | 2% | 11% | 22%
O=C(CCn1c(=O)oc2ccccc21)NCc1ccc2c(c1)OCO2 | 6% | 34% | -9% | 2% | -2% | 2%
CC1C(=O)NN=C1C(=O)N/N=C\c1ccc(O)cc1O (configuration not stated) | 10% | 28µM* | -17% | -3% | 25% | 10%
CNC(=O)C[C@H]1C(=O)N(Cc2ccccc2)C[C@@H]1Cc1ccccc1 | x | x | -11% | x | x | x
CCOC(=O)c1[nH]c(C)c(C(=O)/C=C/c2ccc(C(=O)O)cc2)c1C | -14% | x | 22µM* | 35% | 39% | -14%
CC1=C(C(=O)OC2CCCC2)C(c2c(Cl)cccc2Cl)CC(=O)N1 (configuration not stated) | -5% | x | -22% | x | u | 6%
Cc1cc(-c2ccc(N=Nc3c(S(=O)(=O)O)cc4cc(S(=O)(=O)O)cc(N)c4c3O)c(C)c2)ccc1N=Nc1c(S(=O)(=O)O)cc2cc(S(=O)(=O)O)cc(N)c2c1O | 0.89µM* | 0.2µM* | x | 0.47µM* | x | x
CCNc1nc(NCC)nc(C(=O)NN)n1 | 14% | 4µM* | -9% | 3% | 3% | -6%
Cc1nc(-c2ccc(S(=O)(=O)NCC3CCN(C(=O)OC(C)(C)C)CC3)s2)cs1 | -2% | -9% | -10% | u | 0% | u
CCOC(=O)c1ccc2c(c1)n(CC)c(/C=C/N(C)c1ccccc1)[n+]2CC | -15% | 7% | -13% | 2% | -25% | 17%
COc1cccc(-n2c(SCC(=O)N3CCc4ccccc43)nnc2-c2c[nH]c3ccccc23)c1 | -3% | 6% | -4% | 10% | 0% | -1%
CCN1Cc2cc(OC)ccc2-c2ccccc2S1(=O)=O | 8% | -5% | -9% | -12% | x | 17%
Cc1cc(SCc2ccc([N+](=O)[O-])cc2)nc(=O)[nH]1 | -14% | x | 25µM* | -5% | u | -1%
O=C(c1ccc(Cl)cc1)C(CN1CCCCC1)c1ccccc1 (configuration not stated) | -10% | x | u | -8% | 14% | 7.1µM*
CC(=O)Nc1ccc(S(=O)(=O)NCCC(=O)N2CCN(C(c3ccccc3)c3ccccc3)CC2)cc1 | -7% | -1% | -5% | 9% | x | 25%
CN(C)c1ccc(N=Nc2ccccc2C(=O)OCC(=O)NCC2CCCCC2)cc1 | -20% | 11µM* | -29% | 5% | 21% | 12%
Cc1cc2nc(-c3cccnc3SCC(=O)NCc3ccco3)[nH]c2cc1C | -3% | u | -19% | u | 50µM* | 7%
Cc1ccc(-c2[nH]c3cc(C(=O)NCCCn4ccnc4)ccc3c(=O)c2O)cc1 | -4% | x | -9% | 0% | 0% | 79µM*
COc1cc(Cl)c(C)cc1NC(=O)CCn1c(=O)c2cccn2c2cccnc21 | 3% | x | 79µM* | x | 13% | 2%
CN(C)c1ccc(Cc2cc3c(O)ccc(O)c3cc(Cc3ccc(N(C)C)cc3)c2=O)cc1 | 7.9µM* | x | 2.2µM* | x | x | 3.2µM*
O=C(O)CSC1=NS(=O)(=O)c2ccccc21 | u | x | x | x | x | 89µM*
NC(=O)c1c(NC(=O)C2CCCO2)sc2c1CCCC2 (configuration not stated) | -14% | -4% | -21% | 3% | 0% | 12%
O=C1CCc2cc(S(=O)(=O)N3CCN(c4ccc(F)cc4)CC3)cc3c2N1CC3 | -16% | 9% | 6% | 42% | x | 7%
COc1cccc(C(C#N)NCCCNC(C#N)c2cccc(OC)c2OC)c1OC (configuration not stated) | -19% | x | -5% | x | x | -14%
SMILES | Pol kappa inh | L3MBTL1 inh | Pol eta inh | APE1 inh | POLB inh | Pol iota inh
Oc1c(Cl)cc(Cl)cc1C=Nc1ccc(N2CCOCC2)cc1 | -7% | x | -19% | -14% | 31% | 174%
COc1cc(/C=C2\CC/C(=C\c3ccc(OCCO)c(OC)c3)C2=O)ccc1OCCO | -36% | -3% | u | 4% | 2.5µM* | 7.1µM*
CN1CCN(C(=O)/C=C/c2c(F)cccc2Cl)CC1 | -6% | x | -11% | 13% | 18% | 31%
COc1ccccc1CNC(=O)c1ccccc1C(=O)NC(CC(C)C)C(=O)NCc1ccccc1OC (configuration not stated) | -12% | x | -34% | -2% | 4% | 71µM*
Cc1cc(C)cc(NC(=O)Cn2nnc(C(=O)NCc3ccc4c(c3)OCO4)c2N)c1 | u | x | u | 16% | u | u
CC(=O)OCCCNc1cc(SCc2ccco2)c2nonc2c1[N+](=O)[O-] | 13µM* | u | 22µM* | u | 14µM* | 3.2µM*
Cc1ccccc1-c1nc(N2CCOCC2)c2ccccc2n1 | u | x | x | 8.9µM* | x | x
C=CCn1c(SCC(=O)NC(=O)NCc2ccco2)nc2sc(CC)cc2c1=O | u | u | 11µM* | 32µM* | 14µM* | 45µM*
COC(=O)c1ccccc1NC(=O)c1cc2nc(-c3ccc(OC)cc3)cc(C(F)(F)F)n2n1 | -9% | x | 0% | x | 40% | -2%
O=C(COC(=O)c1ccc([N+](=O)[O-])o1)NCc1ccccc1 | -24% | u | 50µM* | -11% | x | u
O=c1cc(CSc2nnc(Nc3ccccc3)s2)nc2sccn12 | -20% | x | u | -2% | u | -16%
CCc1ccccc1NC(=O)CNC(=O)c1ccc(OCc2cn3ccccc3n2)cc1 | -28% | -14% | -20% | -14% | x | 45µM*
O=C(CSc1nc(=O)n2cc(Cl)ccc2n1)Nc1ccc2c(c1)OCO2 | -42% | u | 20µM* | -23% | x | u
CCOC(=O)c1cc2c(=Cc3ccc(N(C)C)cc3)c3ccccc3n2[n+]1C | -20% | x | u | x | x | 40µM*
CSc1nc(SCCO)c2sc3nc(-c4ccco4)c4c(c3c2n1)CC(C)(C)OC4 | -32% | -93% | 79µM* | u | 1.6µM* | 22µM*
CCC1CN(C(=O)C2CCN(S(=O)(=O)c3c(C)noc3/C=C/c3ccccc3F)CC2)c2cc(Cl)ccc2O1 (configuration not stated) | -2%[60.1 µM] | x | -23% | x | -1% | 31%
O=C(O)COc1cccc(/C=C2/SC(=S)N(Cc3ccccc3)C2=O)c1 | -42% | x | 79µM* | 20% | u | u

Screening data deposited in PubChem BioAssay by National Center for Advancing Translational Sciences (NCATS).
